# According to PubChem BioAssay AID739 (SRMLSC, 2007):
# The whole screen tested about 98,000 compounds, of which about 880 (0.9%) were called active. This excerpt belongs to a sample that is enriched for actives. Unmarked numbers belong to inactive results. No stated cut-off is given here; in the data, active means inhibition above about 30%; inactive means the rest.
# Test: phenotypic screen on post-Golgi transport, primary screen (AID 739);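 further: yeast cells grown in 1536-well plates; yeast grown about 18 h at 30C before absorbance read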
# Details: post-Golgi transport phenotypic cell assay; at 10 µM; active compounds read high
row,SMILES,inhibition
1,CCOC(=O)/C(C#N)=C/c1ccc(OCC(=O)Nc2ccccc2)c(OC)c1,6.16%
2,COC(=O)c1ccc(CSc2nncn2C)cc1,1.45%
3,CC(C)c1ccc(NS(=O)(=O)c2cn(C)c(=O)n(C)c2=O)cc1,76% (active)
4,COC(=O)C(NC(=O)c1ccc(OC)cc1)(Nc1ncc(S(=O)(=O)c2ccc([N+](=O)[O-])cc2)s1)C(F)(F)F (configuration not stated),6.99%
5,O=C1c2ccccc2C2=Nc3ccccc3SC(c3ccccc3F)C12 (configuration not stated),103% (active)
6,CC(=O)c1cccc(NC(=O)N2CCCC2C(=O)NCCc2ccccc2)c1 (configuration not stated),20%
7,C=C(C)COc1ccc(-c2n[nH]c(C)c2-c2ccccc2OC)c(O)c1,-7.36%
8,CC(C)Cc1oc(C(=O)O)cc1CN,-3.35%
9,O=C1c2cccc3cc(Br)cc(c23)C(=O)N1Nc1ccccc1,-2.04%
10,CCOc1ccc(C(=O)NCCCN2CCCC2=O)cc1,11.5%
11,CCCCOc1ccc(C(=O)NCc2ccncc2)cc1,2.23%
12,CCOc1ccc(OCC)c(NC(=O)CN(C)S(=O)(=O)c2cccc3nsnc23)c1,1.42%
13,CCCCNC(=S)NNC(=O)c1cc(C)on1,0.65%
14,O=C(CSc1ccc(/C=N/NC(=O)c2cccc(F)c2)o1)Nc1ccccc1,-2.85%
15,C=CCNC(=O)c1sc(SC)cc1-c1ccc(Cl)cc1,20%
16,CCn1cc(C(=O)N2CCN(Cc3ccc4c(c3)OCO4)CC2)c2cc(OC)c(OC)cc2c1=O,-1.13%
17,Cc1nn(C)c(Oc2ccc(Cl)cc2)c1C=O,-3.55%
18,CCOC(=O)c1cc2cc(C)ccc2[nH]1,39.6% (active)
19,Cc1ccc(CCN2CC(C(=O)O)CC2=O)cc1 (configuration not stated),-4.77%
20,CC(Oc1ccc2ccccc2c1)C(=O)NNC(=S)NC(=O)c1ccco1 (configuration not stated),43% (active)
21,CCCc1cc(=O)[nH]c(SCC(=O)c2cc(C)n(CCC)c2C)n1,-4.22%
22,COc1ccc(C(=O)NC(=S)NNC(=O)CCc2ccccc2)cc1,0.19%
23,CCn1c2ccccc2c2cc(NC(=S)N3CCOCC3)ccc21,8.17%
24,C=CCCC(=O)Nc1nc(C)c(-c2csc(Nc3ccc(Cl)cc3)n2)s1,12.8%
25,CCc1ccc(NC(=O)CSc2nc3ccccc3c(=O)n2CCN2CCOCC2)cc1,0%

row,SMILES,inhibition
1,COc1ccc(-c2cc(C(F)(F)F)nc(S(C)(=O)=O)n2)cc1OC,54.9% (active)
2,COc1cc(OC)c(/C=N/NC(=O)c2ccc([N+](=O)[O-])cc2)cc1Br,-4.41%
3,COc1cccc(CNc2nc3nc4c(c(=O)n3[nH]2)CCC4)c1,-5.47%
4,Cc1noc(/C=C/c2ccco2)c1S(=O)(=O)N1CCC(C(=O)N2CCc3ccccc32)CC1,-4.89%
5,CSc1ncccc1C(=O)OCC(=O)N1CCOCC1,31.5% (active)
6,CC1CCN(CC(=O)c2c[nH]c3ccccc23)CC1,0%
7,CCCc1ccc(-c2c(C)sc(NC(=O)c3ccnn3C)c2C#N)cc1,-9.37%
8,CCN(CC)CCCNC(=O)CCc1ccccc1,3.7%
9,CCOc1ccccc1NC(=O)Nc1cc(OC)ccc1OC,1.32%
10,O=C(CSCc1ccc(Cl)cc1)N1CCCCC1,-4.56%
11,CCCc1noc2c1/C(=N\O)CCC2,13.6%
12,N#Cc1nc(-c2ccc(OCc3ccccc3)cc2)oc1NCCCN1CCOCC1,5.49%
13,O=C(CNC(=O)c1ccc(Cl)cc1Cl)NCC(=O)Nc1ccccc1N1CCOCC1,-6.67%
14,Cc1cc(C(=O)Nc2ccccc2N2CCOCC2)c2ccccc2n1,-2.05%
15,COc1ccc2c(c1)CCc1c(C(=O)N3CCCC3)noc1-2,-1.12%
16,CCCc1ccc(OCC(=O)NNC(=S)NC(=O)c2ccco2)cc1,27.3%
17,N/C(=N\OC(=O)Nc1ccc(Cl)c(Cl)c1)c1ncc(C(F)(F)F)cc1Cl,3.3%
18,CC(C)C(=O)OCC(=O)Nc1ccc2c(c1)CCC2,7.4%
19,Cc1c(CCO)c(=O)n(-c2ccccc2)n1S(=O)(=O)c1ccc(F)cc1,-6.46%
20,O=C1C=C(c2ccc(Cl)cc2)C(=O)N1Nc1ccccc1,106% (active)
21,O=C(O)C1CCCN(S(=O)(=O)c2cccc3cccnc23)C1 (configuration not stated),-3.64%
22,O=c1c2ccccc2oc2nc3n(c(=O)c12)CCCS3,5.66%
23,NC(=NC(=O)c1ccccc1)N1CCOCC1,-0.16%
24,Cc1cc([N+](=O)[O-])c(-c2ccc(/C=N/n3cnnc3)o2)cc1Cl,99.8% (active)
25,O=C(NCC1CCCO1)c1ccc2ccccc2n1 (configuration not stated),-3.36%

row,SMILES,inhibition
1,CS(=O)(=O)N1CCN(c2ccc(C(=O)NC3C4CC5CC(C4)CC3C5)cc2[N+](=O)[O-])CC1 (configuration not stated),-5.58%
2,Cn1c(-c2sc3cc(C(F)(F)F)cnc3c2-c2ccccc2)n[nH]c1=S,-3.98%
3,CC(C)c1nc(N2CCOCC2)c(C#N)c2c1COC(C)(C)C2,-8.94%
4,c1ccc2[nH]c(-c3nc4ccccc4[nH]3)nc2c1,30.1% (active)
5,CC(C)Cn1cnc2c1c(=O)n(CC(O)c1ccccc1)c(=O)n2CC(C)C (configuration not stated),2.02%
6,COC(=O)C1C(=O)NCC1c1ccc(C)cc1 (configuration not stated),-3.77%
7,COc1ccc(CC(=O)Nc2ccc(-c3nnc(-c4ccc(C)cc4)o3)cc2)cc1,5.17%
8,COc1cccc(-c2cc3nc4c(c(N5CCC6(CC5)OCCO6)n3n2)CCCC4)c1,45.5% (active)
9,COc1ccc2c(c1)CCc1c(C(=O)Nc3c(C)n(C)n(-c4ccccc4)c3=O)noc1-2,3.19%
10,CN(Cc1nc2ccccc2c(=O)[nH]1)Cc1cc(=O)oc2ccc3ccccc3c12,39.3% (active)
11,COc1ccc2c(Cl)c(C(=O)NCc3ccco3)sc2c1,-10.7%
12,O=C(c1ccc(Cl)cc1)c1ccc(OCC(O)CN2CCCCC2)cc1 (configuration not stated),35.1% (active)
13,CC(C)NC(=O)C(=O)NCCN1CCN(S(=O)(=O)c2ccc(Cl)cc2)CC1,1.12%
14,O=C(NC(Nc1nc2ccc([N+](=O)[O-])cc2s1)(C(F)(F)F)C(F)(F)F)c1ccccc1,102% (active)
15,COc1ccc2[nH]cc(/C=C(/C#N)S(=O)(=O)c3ccccc3)c2c1,-4.52%
16,COC(=O)Cc1cc(=O)oc2c(C)c(O)ccc12,-6.64%
17,CN1CCN(c2ccc(NC(=O)COc3ccc(Cl)cc3Cl)cc2)CC1,0.47%
18,COc1ccc(N2CCN(Cc3cc(=O)oc4ccc5ccccc5c34)CC2)cc1,14.4%
19,Cc1cc(C)cc(OCC(=O)Nc2nc3ccc([N+](=O)[O-])cc3s2)c1,-4.35%
20,CCOc1ccc(NC(=O)CCS(=O)(=O)c2cccc3nsnc23)cc1,-1.86%
21,COc1ccc(-c2csc3nc(-c4ccccc4F)oc(=O)c23)cc1OC,6.4%
22,Cc1cccc(C(=O)Nc2ccccc2-c2nnn(CC(=O)Nc3ccc4c(c3)OCCO4)n2)c1,-5.17%
23,CCCC(=O)N(CCc1ccccc1)Cc1nc2ccccc2c(=O)[nH]1,-6.28%
24,CC(=O)c1cc(NC(=O)c2ccccc2)c(=O)oc1/C=C/N(C)C,-1.13%
25,COCCNC(=O)COc1ccc(C)c(C)c1,4.17%

row,SMILES,inhibition
1,CCN1CCN(C(=O)c2cc3cc4ccc(OC)cc4nc3s2)CC1,1.48%
2,OC(COc1cccc2ccccc12)CN1CCN(c2ccccn2)CC1 (configuration not stated),3.42%
3,COc1ccc(Br)cc1S(=O)(=O)N1CCN=C1C,31.5% (active)
4,CCC(=O)NC(Nc1cc(C)ccn1)(C(F)(F)F)C(F)(F)F,6.28%
5,CCOc1cccc(C(=O)Nc2cccnc2)c1,31% (active)
6,FC(F)Oc1ccccc1C1CC(c2ccc(Br)s2)Nc2ncnn21 (configuration not stated),39.4% (active)
7,Cc1ccc(/C=N/NC(=O)C(NC(=O)c2ccccc2)c2n[nH]c(=O)c3ccccc23)cc1 (configuration not stated),0.64%
8,CCN(CC)C(=O)CSc1nc2ccccc2n1CC(=O)N1CCN(c2ccccc2OC)CC1,11.2%
9,CCc1c(C)sc(NC(=O)c2ccc(Br)o2)c1C(=O)OC,2.81%
10,Fc1ccc(N2N=C(c3cccs3)CC2c2ccco2)c(F)c1 (configuration not stated),8.56%
11,CC(C)Cc1nc(N2CCOCC2)c(C#N)c2c1CCC2,35% (active)
12,COCc1[nH][nH]c(=O)c1C=Nc1ccc(F)cc1F,5.45%
13,N/C(=N\OC(=O)CCC1CCCCC1)c1ccccn1,13.9%
14,CCOc1cccc(C(=O)Nc2cnn(Cc3ccccc3)c2)c1,7.09%
15,Cc1ccc(C(=O)NNC(=O)OC(C)(C)C)c(Cl)c1,-3.13%
16,O=C(Nc1nnc(-c2ccc(Cl)cc2)o1)c1ccccc1Br,78.2% (active)
17,COC(=O)c1cc(NC(=O)C2C3C=CC(C3)C2C(=O)O)cc(C(=O)OC)c1 (configuration not stated),2.17%
18,CCC(=O)Nc1cccc(NC(=O)c2cccnc2)c1,-2.1%
19,CCOc1ccc(N(CC(=O)NC2CCCCCC2)S(=O)(=O)c2c(C)[nH]c(=O)[nH]c2=O)cc1,-2.87%
20,O=C(Nc1ccc(Cl)cc1)c1ccsn1,8.05%
21,CCCCCCC(=O)Nc1nc(C)c(-c2csc(Nc3cccc(OC)c3)n2)s1,-3.09%
22,Cc1c(C=O)c2ccccn2c1C(=O)c1ccncc1,-6.66%
